The structures appear in SMILES notation. Records with an inconclusive call do not appear. The source made the active and inactive calls. The calls were made as follows, unless noted: active = hit-call score of the fitted dose curve at least 0.9, where 1 is the maximum; inactive = score below 0.9.

Here are results for four compounds from PubChem BioAssay (EPA / NIEHS).

For experiment [1], the target named is Paired box protein Pax-6 (Homo sapiens) (UniProt P26367). As to the kind of experiment: ATG_Pax6_CIS: Attagene CIS-FACTORIAL HepG2 Assay for human Paired Box 6 (PAX6) (AID 2282956). The conditions noted are these: HepG2 CIS-FACTORIAL PAX6 reporter transcription, RNA readout; actives raise or lower the signal. Summed up: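 Read-out is reporter transcript level, measured by RT-PCR with fluorescent primer extension and capillary electrophoresis after 24 h dosing of transfected HepG2 cells. Activity in either direction fitted relative to DMSO control.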

Experiment [2] is described as follows: ATG_PXRE_CIS: Attagene CIS-FACTORIAL HepG2 Assay for human Pregnane X Receptor Element (PXRE) (AID 2282957). The conditions noted are these: HepG2 Attagene CIS-FACTORIAL PXRE reporter, mRNA; actives raise or lower the signal. The procedure, abridged: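 Fluorescent capillary electrophoresis of amplified reporter cDNA gave the signal, collected 24 h after dosing HepG2 cells that held transfected cis-element reporter constructs.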

Experiment [3] in a line: ATG_PPRE_CIS: Attagene CIS-FACTORIAL HepG2 Assay for human Peroxisome Proliferator-activated Response Element (PPRE) (AID 2282958). The conditions noted are these: HepG2 PPRE cis-element reporter, Attagene transcription factor profiling; actives raise or lower the signal. Summed up: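 Transcript-level reporter induction in transfected HepG2 cells after 24 h chemical exposure, quantified by fluorescence from RT-PCR products separated by capillary electrophoresis.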

Experiment [4] is described as follows: ATG_RORE_CIS: Attagene CIS-FACTORIAL HepG2 Assay for human RAR-related Orphan Receptor Element (RORE) (AID 2282959). The settings on record: HepG2 Attagene cis-factorial RORE reporter, mRNA; actives raise or lower the signal. Summed up:
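Multiplexed reporter assay measuring mRNA induction from a cis promoter element in transiently transfected HepG2 cells after 24 h treatment. Detection via RT-PCR and capillary electrophoresis fluorescence; DMSO serves as baseline.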

Experiment [5] can be described thus: ATG_Sox_CIS: Attagene CIS-FACTORIAL HepG2 Assay for human SRY-box transcription factor (SOX) (AID 2282960). The settings on record: HepG2 Attagene cis-factorial SOX reporter, mRNA; actives raise or lower the signal. Summed up:
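Cells were transfected with reporter constructs under cis-regulatory promoters, then exposed to chemicals for 24 h. Reporter transcripts were quantified by fluorescence after RT-PCR and capillary electrophoresis; activity was fitted in both directions against DMSO.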

Experiment [6] has as its target Transcription factor Sp1 (Homo sapiens) (UniProt P08047). As to the kind of experiment: ATG_Sp1_CIS: Attagene CIS-FACTORIAL HepG2 Assay for human Specificity Protein 1 (Sp1) (AID 2282961). The conditions noted are these: HepG2 Sp1 cis-reporter transcription, actives raise or lower the signal. Summed up: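 Measures mRNA induction of an Sp1-linked reporter in HepG2 cells 24 h post-dosing. Multiplexed reporters read by RT-PCR and capillary electrophoresis; DMSO serves as negative control and baseline.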

Experiment [7] in a line: ATG_SREBP_CIS: Attagene CIS-FACTORIAL HepG2 Assay for human Sterol Regulatory Element Binding (SREBP) (AID 2282962). The settings on record: HepG2 Attagene cis-factorial SREBP reporter, mRNA; actives raise or lower the signal. The procedure, abridged: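 Endogenous SREBP activity read as cis-element-driven reporter transcript in transiently transfected HepG2, 24 h post-dosing; quantified via RT-PCR plus capillary electrophoresis of fluorescent fragments. Gain or loss of signal fitted relative to DMSO baseline.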

Experiment [8] has as its target Signal transducer and activator of transcription 3 (Homo sapiens) (UniProt P40763). As to the kind of experiment: ATG_STAT3_CIS: Attagene CIS-FACTORIAL HepG2 Assay for human Signal Transducer and Activator of Transcription 3 (STAT3) (AID 2282963). The conditions noted are these: HepG2, Attagene cis-factorial STAT3 reporter transcription; actives raise or lower the signal. The procedure, abridged: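 Readout: fluorescent reporter mRNA fragments resolved by capillary electrophoresis. Setup: HepG2 transfected with MRTUs reporting endogenous transcription-factor activity, dosed 24 h. Gain or loss of signal fitted bidirectionally against DMSO control.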

A short description of experiment [9]: ATG_TA_CIS: Attagene CIS-FACTORIAL HepG2 Assay for human TA Basal Promoter (AID 2282964). The conditions noted are these: HepG2 Attagene CIS-factorial TA basal promoter reporter; actives raise or lower the signal. Summed up: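 Transfected HepG2, 24 h compound exposure; RNA → RT-PCR → FAM primer extension → HpaI cut → CE fluorescence. Gain/loss-of-signal fitted against DMSO negative control. Background-control readout.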

Experiment [10] is described as follows: ATG_TCF_b_cat_CIS: Attagene CIS-FACTORIAL HepG2 Assay for human T-Cell-Factor with beta-catenin (TCF/b-cat) (AID 2282965). The conditions noted are these: HepG2 TCF/beta-catenin cis-reporter transcription, actives raise or lower the signal. Summed up: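 HepG2, transient MRTU transfection, cis-element-driven reporters (endogenous TFs). 24 h compound exposure. Readout: reporter mRNA by RT-PCR + 6-FAM primer extension, HpaI digest, capillary electrophoresis. Gain/loss fit vs DMSO baseline.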

The nature of experiment [11]: ATG_TAL_CIS: Attagene CIS-FACTORIAL HepG2 Assay for human TAL Basal Promoter (AID 2282966).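 Also: background control endpoint measuring basal TAL promoter reporter mRNA not a specific factor.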 The settings on record: HepG2 Attagene cis-factorial TAL promoter reporter; actives raise or lower the signal. Summed up:
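Transiently transfected HepG2 (cis-regulated reporter units), 24 h treatment, mRNA read by fluorescent CE after RT-PCR; bidirectional fit, DMSO baseline.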

Experiment [12] in a line: ATG_TGFb_CIS: Attagene CIS-FACTORIAL HepG2 Assay for human Transforming Growth Factor (TGF) (AID 2282967). The conditions noted are these: HepG2 Attagene CIS TGFb reporter, mRNA transcription; actives raise or lower the signal. Summed up:
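Readout: fluorescently labeled reporter cDNA fragments resolved by capillary electrophoresis after RT-PCR. Transfected HepG2 cells dosed for 24 h; endogenous TF activity at TGFB1-linked cis element; gain or loss fitted relative to DMSO.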

Experiment [13] is described as follows: ATG_VDRE_CIS: Attagene CIS-FACTORIAL HepG2 Assay for human Vitamin D Receptor Element (VDRE) (AID 2282968). The conditions noted are these: HepG2 VDRE cis-reporter transcription, actives raise or lower the signal. The procedure, abridged:
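Transient MRTU transfection of HepG2, 24 h compound exposure. Readout: reporter transcripts via RT-PCR and capillary electrophoresis, fluorescence. Bidirectional fit vs DMSO.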

Experiment [14] has as its target Steroid hormone receptor ERR1 (Homo sapiens) (UniProt P11474). As to the kind of experiment: ATG_ERRa_TRANS: Attagene TRANS-FACTORIAL HepG2 Assay for human Estrogen-Related Receptor alpha (ERRa) (AID 2282971; active = hit-call score of the fitted dose curve at least 0.9, where 1 is the maximum). The conditions noted are these: HepG2 Attagene TRANS reporter, ERRa transactivation. The procedure, abridged:
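HepG2 cells transiently transfected with multiplexed GAL4-UAS reporter units reading chimeric ERRa-Gal4 activity; 24 h compound exposure. Reporter mRNA measured by RT-PCR, 6-FAM labelling, HpaI digest and capillary electrophoresis; gain of signal fitted versus DMSO baseline.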

In experiment [15] the target is X-box-binding protein 1 (Homo sapiens) (UniProt P17861). As to the kind of experiment: ATG_Xbp1_CIS: Attagene CIS-FACTORIAL HepG2 Assay for human X-box Binding Protein 1 (XBP1) (AID 2282972). The settings on record: HepG2 XBP1 cis-element reporter, Attagene multiplex; actives raise or lower the signal. The procedure, abridged: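 Reporter transcripts were quantified by RT-PCR with fluorescent primer extension and capillary electrophoresis after 24 h chemical exposure. Cells: transiently transfected HepG2 carrying cis-regulated reporter constructs; data fitted bidirectionally relative to DMSO.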

Experiment [16] can be described thus: ATG_M_19_TRANS: Attagene TRANS-FACTORIAL HepG2 Assay for M19 Transcription Factor (Internal Marker) (AID 2282974; active = hit-call score of the fitted dose curve at least 0.9, where 1 is the maximum). The conditions noted are these: HepG2 Attagene TRANS-FACTORIAL M19 internal marker reporter. The procedure, abridged:
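After transfection of HepG2 with GAL4-UAS-driven reporter constructs, cells are dosed for 24 h. Total RNA is reverse-transcribed, reporter sequences PCR-amplified and labelled, then HpaI-digested and sized by capillary electrophoresis.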

Experiment [17] can be described thus: ATG_GAL4_TRANS: Attagene TRANS-FACTORIAL HepG2 Assay for GAL4 (Internal Marker) (AID 2282976; active = hit-call score of the fitted dose curve at least 0.9, where 1 is the maximum). The settings on record: HepG2 Attagene TRANS GAL4 internal marker reporter. Summed up: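 HepG2 cells transiently transfected with multiplexed GAL4-UAS reporter constructs were dosed for 24 h. Reporter mRNA was measured by RT-PCR, 6-FAM primer extension, HpaI digestion and capillary electrophoresis, and gain of signal was fitted relative to DMSO.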

Chain of Signal transducer and activator of transcription 3 (Homo sapiens) (P40763 whole entry, looked up, the tested form may be a part): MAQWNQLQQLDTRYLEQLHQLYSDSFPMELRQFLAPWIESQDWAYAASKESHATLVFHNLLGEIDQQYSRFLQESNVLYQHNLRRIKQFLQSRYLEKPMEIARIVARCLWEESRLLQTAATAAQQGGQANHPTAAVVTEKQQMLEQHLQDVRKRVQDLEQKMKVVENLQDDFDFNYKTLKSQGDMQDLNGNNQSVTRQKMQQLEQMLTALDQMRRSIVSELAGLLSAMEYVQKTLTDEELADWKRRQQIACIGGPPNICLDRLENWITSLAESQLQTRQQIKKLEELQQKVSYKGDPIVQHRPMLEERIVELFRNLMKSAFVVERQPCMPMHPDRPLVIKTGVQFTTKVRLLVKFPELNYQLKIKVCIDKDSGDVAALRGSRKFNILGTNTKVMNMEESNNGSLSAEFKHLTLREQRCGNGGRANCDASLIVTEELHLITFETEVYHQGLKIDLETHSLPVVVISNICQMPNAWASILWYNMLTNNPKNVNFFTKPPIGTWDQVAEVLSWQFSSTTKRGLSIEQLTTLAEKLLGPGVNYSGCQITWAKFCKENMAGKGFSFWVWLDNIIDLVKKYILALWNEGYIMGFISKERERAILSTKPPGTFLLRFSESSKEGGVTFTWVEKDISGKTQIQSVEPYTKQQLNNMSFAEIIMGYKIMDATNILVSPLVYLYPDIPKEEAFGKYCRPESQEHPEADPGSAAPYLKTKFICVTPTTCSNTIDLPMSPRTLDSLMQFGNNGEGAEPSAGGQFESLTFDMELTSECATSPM
Chain of X-box-binding protein 1 (Homo sapiens) (P17861 whole entry, looked up): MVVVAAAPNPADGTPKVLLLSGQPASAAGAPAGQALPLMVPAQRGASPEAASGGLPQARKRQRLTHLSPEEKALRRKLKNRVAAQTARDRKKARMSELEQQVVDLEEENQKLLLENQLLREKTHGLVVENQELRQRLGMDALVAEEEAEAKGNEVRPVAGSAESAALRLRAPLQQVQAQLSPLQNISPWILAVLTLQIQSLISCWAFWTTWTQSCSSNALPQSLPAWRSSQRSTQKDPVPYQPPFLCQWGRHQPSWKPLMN
Chain of Paired box protein Pax-6 (Homo sapiens) (P26367 whole entry, looked up): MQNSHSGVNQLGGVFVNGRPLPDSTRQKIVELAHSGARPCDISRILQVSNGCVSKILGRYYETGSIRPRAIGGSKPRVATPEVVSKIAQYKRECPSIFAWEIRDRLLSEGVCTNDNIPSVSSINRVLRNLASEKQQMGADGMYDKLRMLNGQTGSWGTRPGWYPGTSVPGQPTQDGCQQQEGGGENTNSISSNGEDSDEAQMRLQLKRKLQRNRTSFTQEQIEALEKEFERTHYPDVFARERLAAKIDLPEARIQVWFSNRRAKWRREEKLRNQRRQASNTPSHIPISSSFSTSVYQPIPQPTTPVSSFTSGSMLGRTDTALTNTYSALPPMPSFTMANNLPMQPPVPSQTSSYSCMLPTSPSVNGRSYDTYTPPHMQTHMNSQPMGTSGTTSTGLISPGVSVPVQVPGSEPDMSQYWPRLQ
Chain of Transcription factor Sp1 (Homo sapiens) (P08047 whole entry, looked up): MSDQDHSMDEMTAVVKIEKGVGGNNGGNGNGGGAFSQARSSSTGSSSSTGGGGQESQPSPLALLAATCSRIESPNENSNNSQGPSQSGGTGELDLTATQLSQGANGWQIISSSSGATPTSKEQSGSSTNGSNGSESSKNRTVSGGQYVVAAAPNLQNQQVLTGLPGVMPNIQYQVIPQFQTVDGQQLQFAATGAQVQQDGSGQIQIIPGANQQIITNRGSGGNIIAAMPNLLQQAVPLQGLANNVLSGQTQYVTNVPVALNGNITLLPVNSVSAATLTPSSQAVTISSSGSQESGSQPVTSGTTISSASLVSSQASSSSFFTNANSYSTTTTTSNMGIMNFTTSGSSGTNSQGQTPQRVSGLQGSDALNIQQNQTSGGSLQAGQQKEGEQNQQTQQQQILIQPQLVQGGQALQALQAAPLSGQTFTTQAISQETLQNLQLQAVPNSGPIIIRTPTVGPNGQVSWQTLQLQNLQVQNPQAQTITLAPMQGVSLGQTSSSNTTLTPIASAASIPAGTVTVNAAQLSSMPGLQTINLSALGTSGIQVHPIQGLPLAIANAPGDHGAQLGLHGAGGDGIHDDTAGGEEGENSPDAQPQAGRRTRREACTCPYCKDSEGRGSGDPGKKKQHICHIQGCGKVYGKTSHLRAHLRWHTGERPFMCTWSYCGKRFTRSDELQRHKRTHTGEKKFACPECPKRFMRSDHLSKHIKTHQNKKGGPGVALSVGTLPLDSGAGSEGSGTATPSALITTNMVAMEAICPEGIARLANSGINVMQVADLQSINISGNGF
Chain of Steroid hormone receptor ERR1 (Homo sapiens) (P11474 whole entry, looked up, the tested form may be a part): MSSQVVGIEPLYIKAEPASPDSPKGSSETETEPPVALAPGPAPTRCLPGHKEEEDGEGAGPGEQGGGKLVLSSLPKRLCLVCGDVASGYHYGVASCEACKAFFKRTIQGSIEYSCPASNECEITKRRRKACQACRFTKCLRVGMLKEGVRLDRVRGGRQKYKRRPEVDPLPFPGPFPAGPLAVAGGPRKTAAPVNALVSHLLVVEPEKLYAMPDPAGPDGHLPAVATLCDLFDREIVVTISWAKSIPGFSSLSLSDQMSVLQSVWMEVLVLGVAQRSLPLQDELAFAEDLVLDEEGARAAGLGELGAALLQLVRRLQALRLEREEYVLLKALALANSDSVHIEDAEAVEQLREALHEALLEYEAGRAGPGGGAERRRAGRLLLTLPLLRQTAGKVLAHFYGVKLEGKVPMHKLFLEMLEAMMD

Regarding `CC1(C)C(=O)N(Br)C(=O)N1Cl`, the compound was called inactive in experiment [1], in experiment [3], in [4], in [5], in experiment [6] and in experiment [7]. For the same compound, the compound was called inactive in experiment [8], in experiment [9], in experiment [10], in experiment [11], in experiment [12] and in [13]. The call in experiment [14], in experiment [15] and in experiment [16] was inactive. Besides, the AC50 in experiment [2] is 67.5 µM (active).
Turning to `CCCC1CCC(=O)O1` (centres undefined), the outcome in [1], in experiment [2], in [3], in experiment [4], in experiment [5] and in experiment [6] was inactive. The outcome in [7], in [8], in [9], in [10], in [11] and in [12] was inactive. Besides, the call in experiment [13] and in [17] was inactive.
As to `CCO[Si](CCCS)(OCC)OCC`, the compound was called inactive in experiment [1], in experiment [2], in experiment [3], in [4], in experiment [5] and in experiment [6]. In addition, the result in experiment [7], in experiment [8], in experiment [9], in experiment [10], in [11] and in experiment [12] was inactive. Besides, the call in experiment [15], in [16] and in experiment [17] was inactive.
Consider `CCCCNC(=O)NS(=O)(=O)c1ccc(N)cc1`, for which the compound was classed as inactive in experiment [1], in [2], in [3], in [4], in [5] and in experiment [6]. For the same compound, the compound was classed as inactive in experiment [7], in experiment [8], in experiment [9], in experiment [10], in experiment [11] and in experiment [12]. In addition, the call in experiment [14] and in experiment [15] was inactive.

What is called AC50 is the concentration giving half of the maximal activity seen.
